TROY signal inh: inhibitors of TROY-dependent NF-kB signaling; Q293 LMP1-TROYcd NF-kB luciferase reporter, 4 h; inhibition, % at 10 µM; 360,000 tested, 0.98% active;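 active means compounds whose plate-normalised and pattern-corrected inhibition of the luciferase reporter signal at the single screening dose is 50% or more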
EWS-Fli block: inhibitors of EWS/Fli oncoprotein transcriptional activity; A673 NR0B1-luciferase reporter, viability-normalised; inhibition, % at 12.6 µM; 350,000 tested, 0.67% active;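 active means mean inhibition of at least 50% after viability correction, with every replicate also passing that limit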;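 further: firefly luciferase signal divided by Alamar Blue viability fluorescence both relative to DMSO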
EBV LMP1 NFkB: Epstein-Barr LMP1 NF-kappaB reporter inhibition | LMP1-induced NF-kappaB luciferase reporter cells, luminescence | AID 504558 | 350,000 tested, 0.69% active | inhibition, % at 12.5 µM; in the data active means inhibition above about 41%
LGR2 antag: blocks bursicon-induced cAMP signaling via Drosophila LGR2 | HEK293 LGR2, CRE-luciferase, bursicon-stimulated, 4 h | inhibition, % at 9.99 µM | 380,000 tested, 0.35% active | AID 720647;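 active means drop in luminescence signal, shown as inhibition above about 50% in the replicate tests, limit read from the data, passing the limit was not always enough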;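 further: agonist challenge used bursicon conditioned medium at about half maximal strength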
TWEAK Fn14 block: TWEAK-Fn14 signaling inhibition. inhibition, % at 10 µM. AID 1159606. 360,000 tested, 2% active. TWEAK-stimulated Fn14 reporter cells, luciferase luminescence, 8 h; in the data active means inhibition above about 50%
Of the large screens only hits and unclear results are named; the others gave an inactive call; ! = repeats disagree. The list is not random: actives were taken first. Their share in the collection is about 2.5%.

CCOc1ccccc1N1CCN(c2ncnc3scc(-c4ccc(OC)cc4)c23)CC1	TROY signal inh 59 (no result: EWS-Fli block)
C[C@H](CO)N1C[C@H](C)[C@H](CN(C)S(=O)(=O)c2ccc(Cl)cc2)OCCCC[C@H](C)Oc2ccc(NS(=O)(=O)c3ccccc3)cc2C1=O	none (no result: TROY signal inh, EBV LMP1 NFkB, TWEAK Fn14 block)
Cc1ccc2c(c1C)-c1c(ccc(C)c1C)C(=O)C2=O	TROY signal inh 61, EWS-Fli block 59, LGR2 antag 55, TWEAK Fn14 block 86
CN1OC[C@@H]2CN[C@H](c3ccc(-c4ccc(C#N)cc4)cc3)C[C@@H]21	none
Cc1ccc2nc(-c3cccc(N)c3)oc2c1	EWS-Fli block 59.0, TWEAK Fn14 block 78.2
Cc1cccc(CC(=O)Nc2cccnc2)c1	TWEAK Fn14 block 103
CN(c1ccc(C(=O)NCc2cccnc2)cc1)S(C)(=O)=O	none (no result: EWS-Fli block, LGR2 antag)
CC(=O)N(C[C@H]1N[C@H](CO)[C@@H]1c1ccc(-c2cccnc2)cc1)C1CCCC1	none (no result: TROY signal inh, EBV LMP1 NFkB, TWEAK Fn14 block)
CNC[C@H](CC1CCCCC1)NC[C@H](Cc1ccccc1)NCCC12CC3CC(CC(C3)C1)C2	LGR2 antag 101.3
CC(C)c1ccc(/C=C(\c2nc3ccccc3[nH]2)S(=O)(=O)c2ccccc2)cc1	LGR2 antag 59.2, TWEAK Fn14 block 93.8 (no result: EWS-Fli block)
N=c1c(C(=O)NCc2ccc(F)cc2)cc2c(=O)n3ccccc3nc2n1Cc1ccco1	TROY signal inh 59, TWEAK Fn14 block 95 (no result: EWS-Fli block, LGR2 antag)
Cc1ccc(NCC(=O)N/N=C\c2ccc[nH]2)cc1	TROY signal inh 69, TWEAK Fn14 block 89 (no result: EBV LMP1 NFkB)
O=C(O)c1c(F)c(F)cc2ccccc12	TWEAK Fn14 block 107 (no result: EWS-Fli block)
Nc1cc(N)cc(-c2nc3ccccc3o2)c1	TWEAK Fn14 block 82.5
CC(=O)Nc1cccc(C(=O)/C=C/c2ccc(C)cc2)c1	TWEAK Fn14 block 71 (no result: LGR2 antag)
Cn1cccc1C(=O)OCC(=O)Nc1ccc2c(c1)CCC2	none (no result: EWS-Fli block, LGR2 antag)
CO[C@H]1CN(C)C(=O)c2cc(NC(=O)Nc3ccc(F)cc3)ccc2OC[C@H](C)NC[C@@H]1C	none (no result: TROY signal inh, EBV LMP1 NFkB, TWEAK Fn14 block)
COc1ccc(CNC(=O)C[C@H]2CC[C@@H]3[C@@H](COc4ccc(NC(C)=O)cc4C(=O)N3C)O2)cc1	none (no result: TROY signal inh, EBV LMP1 NFkB, TWEAK Fn14 block)
O=C1/C(=C/c2ccc([N+](=O)[O-])cc2)C=C(c2ccccc2)N1c1ccccc1	none (no result: EWS-Fli block, LGR2 antag)
Cc1ccc(C(=O)Nc2nc3ccccc3[nH]2)cc1	TROY signal inh 71, EWS-Fli block 78, EBV LMP1 NFkB 63, LGR2 antag 89, TWEAK Fn14 block 97
O=C(Cc1ccccc1)NCc1cccnc1	none
N#C[C@H]1[C@@H](c2ccc(C3=CCCC3)cc2)[C@H](CO)N1C(=O)NC1CCCCC1	none (no result: TROY signal inh, EBV LMP1 NFkB, TWEAK Fn14 block)
COC(=O)c1cc(OC)c(OC)cc1NCC(=O)Nc1ccc(C)cc1	LGR2 antag 50
CC(=O)N(/N=C1\Sc2ccccc2C1=O)c1ccccc1C	none (no result: EWS-Fli block, LGR2 antag)
CC1CCN(CCCNS(=O)(=O)c2cc(Br)cc3c2N(C(=O)C2CC2)CC3)CC1	TWEAK Fn14 block 73
Nc1c(C(=O)Nc2cccc(C(=O)O)c2)sc2nc3c(cc12)CCCC3	EWS-Fli block 85.3, EBV LMP1 NFkB 57.2, LGR2 antag 76.0
COC(=O)c1[nH]c2cccc(Cl)c2c1NC(=O)CN(C)C1CCCCC1	TWEAK Fn14 block 95 (no result: EWS-Fli block, LGR2 antag)
CCC(=O)Nc1ccc2c(c1)OC[C@@H](C)N(Cc1cccnc1)C[C@H](C)[C@@H](OC)CN(C)C2=O	none (no result: TROY signal inh, EBV LMP1 NFkB, TWEAK Fn14 block)
Cc1nc(Nc2ccc3c(c2)OCCO3)c2oc3ccccc3c2n1	none (no result: EWS-Fli block, LGR2 antag)
O=C(CCN1CCCCC1)N[C@H]1CC[C@H](CCNC(=O)c2cc(Cl)cc(Cl)c2)O[C@H]1CO	none (no result: TROY signal inh, EBV LMP1 NFkB, TWEAK Fn14 block)
O=c1cc(N=Nc2ccc(Cl)cc2)[nH]c(=O)[nH]1	TWEAK Fn14 block 58
COc1ccc([Si](C)(C)[C@@H]2[C@@H](CCO)O[C@]3(C(=O)N(Cc4cccc(NC(C)=O)c4)c4ccccc43)[C@H]2C)cc1	none (no result: TROY signal inh, EBV LMP1 NFkB, LGR2 antag, TWEAK Fn14 block)
Cc1ccc(CNC(=O)c2ccc(N3CCC4(CC3)CC(c3ccccc3)=NO4)c([N+](=O)[O-])c2)cc1	EBV LMP1 NFkB 77.8
Cc1cc(C)cc(OCC(=O)NCC2CCCO2)c1 (configuration not stated)	TROY signal inh 73, TWEAK Fn14 block 89 (no result: EWS-Fli block)
C[C@H](CO)N1C[C@H](C)[C@H](CN(C)CC2CCCCC2)OCCCC[C@H](C)Oc2ccc(NS(=O)(=O)c3ccc(Cl)cc3)cc2C1=O	EWS-Fli block 65 (no result: TROY signal inh, EBV LMP1 NFkB, TWEAK Fn14 block)
C=CC(=O)Nc1ccc(Nc2nc(NC3CCC(N(C)C)CC3)nc3c2ncn3C(C)C)cc1 (configuration not stated)	TROY signal inh 71, EBV LMP1 NFkB 79, TWEAK Fn14 block 95 (no result: EWS-Fli block, LGR2 antag)
Cc1ccc(Cl)cc1NC1=C/C(=N\S(=O)(=O)c2cccs2)c2ccccc2C1=O	TROY signal inh 70.6, EBV LMP1 NFkB 59.5!, LGR2 antag 105.5, TWEAK Fn14 block 99.7
CCOC(=O)c1ccc(NC(=O)C2CCCN(S(=O)(=O)c3ccc(F)cc3)C2)cc1 (configuration not stated)	TWEAK Fn14 block 58 (no result: EWS-Fli block, LGR2 antag)
C[C@H](CO)N1C[C@H](C)[C@@H](CN(C)C(=O)CN(C)C)Oc2cc(C#CC3CC3)ccc2S1(=O)=O	none (no result: TROY signal inh, EBV LMP1 NFkB, TWEAK Fn14 block)
CN(C)c1ccc(C=Nc2ccc(N(C)C)cc2)cc1	none (no result: EWS-Fli block, LGR2 antag)
COc1ccccc1Nc1nnc(SCC2CCCCO2)s1 (configuration not stated)	TWEAK Fn14 block 64.9
COc1ccccc1CCn1cnc(-c2ccccc2)c1CC(C)C	LGR2 antag 52.1 (no result: TROY signal inh, EBV LMP1 NFkB, TWEAK Fn14 block)
C[C@@H]1CN([C@H](C)CO)C(=O)c2cc(NC(=O)Nc3cccc4ccccc34)ccc2O[C@@H](C)CCCCO[C@H]1CN(C)Cc1ccccc1	EWS-Fli block 74 (no result: TROY signal inh, EBV LMP1 NFkB, TWEAK Fn14 block)
C[C@@H]1CN([C@@H](C)CO)C(=O)c2cc(-c3cccc(F)c3)cnc2O[C@H]1CN(C)C(=O)C1CCCCC1	none (no result: TROY signal inh, EBV LMP1 NFkB, TWEAK Fn14 block)
Cc1ccc(C(=O)Oc2coc(CSc3nnc(NC(=O)C4CC4)s3)cc2=O)cc1C	TROY signal inh 82 (no result: EWS-Fli block)
CC(=O)N(/N=C1\Sc2ccccc2C1=O)c1ccc(C)cc1C	TWEAK Fn14 block 91 (no result: EWS-Fli block, LGR2 antag)
O=C(C[C@H]1C=C[C@H](NS(=O)(=O)c2ccccc2)[C@@H](CO)O1)N1CCC(Cc2ccccc2)CC1	none (no result: TROY signal inh, EBV LMP1 NFkB, TWEAK Fn14 block)
COc1ccc2c3c(n(C)c2c1)[C@@H](CO)N(C)CC31CCN(C(=O)c2cccnc2)CC1	none (no result: TROY signal inh, EBV LMP1 NFkB, TWEAK Fn14 block)
COc1cccc(-c2nnc(SCC(=O)Nc3cc(C)on3)o2)c1	none (no result: EWS-Fli block)
C#CCN(C[C@@H]1[C@@H](OC(=O)Nc2cccs2)[C@@H](OC(=O)Nc2cccs2)Cn2c(=O)ccc(=O)n21)S(=O)(=O)c1ccc(C)cc1	TROY signal inh 73, EWS-Fli block inconclusive, TWEAK Fn14 block 108
CC(=O)OCC(=O)Nc1ccc(Cl)cc1Cl	TWEAK Fn14 block 54 (no result: TROY signal inh, EWS-Fli block)
CCc1nc(NCC2CCCO2)c2oc3ccccc3c2n1 (configuration not stated)	TWEAK Fn14 block 87 (no result: TROY signal inh, EWS-Fli block, LGR2 antag)
COC(=O)c1cccc(NC(=O)c2onc3c2CCCC3)c1	none
Cc1ccc(C#N)c(SCc2ccccc2F)n1	none (no result: EBV LMP1 NFkB)
C[C@@H]1CN([C@@H](C)CO)C(=O)c2cc(NC(=O)Cn3cnnn3)ccc2O[C@@H]1CN(C)C(=O)Nc1ccccc1	none (no result: TROY signal inh, EBV LMP1 NFkB, TWEAK Fn14 block)
C[C@H](CO)N1C[C@H](C)[C@H](CN(C)Cc2ccc(F)cc2)Oc2cc(C#CC3CC3)ccc2S1(=O)=O	none (no result: TROY signal inh, EBV LMP1 NFkB, TWEAK Fn14 block)
C[C@H](CO)N1C[C@H](C)[C@H](CN(C)C(=O)Nc2cccc3ccccc23)Oc2ccc(NS(=O)(=O)c3cccs3)cc2CC1=O	none (no result: TROY signal inh, EBV LMP1 NFkB, TWEAK Fn14 block)

Assay outcomes deposited in PubChem by several laboratories.
